{"source": "PubChem BioAssay AID1347171", "about": "(National Center for Advancing Translational Sciences (NCATS), 2019)", "note": "Inconclusive results are not listed. Entries that show only a call come without a potency. Active and inactive are the calls of the source. The call rests on the fitted dose curve; in most records, active means well fitted inhibition curve with a large enough effect; inconclusive means small, poorly fitted or top-dose-only effect; inactive means no such curve, though single readings can be large or run the other way."}
{"assay": "Orthogonal mCherry assay for qRT-PCR qHTS of selected Zika virus inhibitors", "settings": "Vero cells, ZIKV-mCherry infection imaging, 48-72 h; series mostly up to 32.6 µM", "description": "Description: Assay Submitters (PI): Avindra Nath, Ph.D., National Institute of Neurological Disorders and Stroke (NINDS), Bethesda, MD Radhakrishnan Padmanabhan, Ph.D., Georgetown University (GU), Washington D.C. Zika Virus causes congenital defects, including microcephaly and is associated with Guillain-Barre syndrome, eningoencephalitis and myelitis in infected adult. […] Using a target-based approach, we hope to establish a screening paradigm to uncover novel, cell-active NS2B-NS3 protease (Zika Virus) specific inhibitors from NCATS' collection of small molecules using qHTS. […] Four assay panel was created to identify potential Zika Virus inhibitors. Namely, (1) GU unlinked NS2B-NS3 AMC tagged protease qHTS, (2) GU unlinked NS2B-NS3 Rhodamine tagged protease qHTS, (3) NINDS linked NS2B-NS3 AMC tagged protease qHTS, (4) NINDS linked NS2B-NS3 Rhodamine tagged protease qHTS. Inhibitors of the Zika virus primary screens are confirmed using qRT-PCR secondary assays, mCherry orthogonal assay, and Vero cells viability counterscreen. Early Translation Branch (ETB) National Center for Advancing Translational Sciences (NCATS), Rockville, MD National Institute of Health (NIH), Bethesda, Maryland\n384 well ZIKV-mCherry Assay: We have developed a new orthogonal imaging assay in 384-well plate format, which uses recombinant virus ZIKV-mCherry in Vero cells. Briefly, 30 microL of Vero cells derived from a green monkey cell line, were dispensed by Multidrop Dispenser into a clear solid bottom black 384 well plate (ultracarrier, Perkin Elmer LifeSciences) at a concentration of 5,000 cells per well. The plate was incubated overnight in a CO2 incubator at 37 degrees C. Compounds were delivered as a 126 nL DMSO solution by Kalypsys pintool transfer. Following compound transfer, 10 microL of ZIKV-mCherry was added at an MOI of 1 and incubated in a CO2 incubator for 48-72 hrs at 37 degrees C. After sufficient incubation of infected cells in test plates, 8 microL of 32% PFA was dispensed into assay plates to fix cells and incubated for 20 min at room temperature. Plates were washed 3 times with PBS using BioTek EL406 microplate washer/dispenser. After washing, 30 microL of PBS with 0.01% TX-100 containing Hoechst dye was dispensed into the each well of the plates for nuclear staining. 384-well plates were imaged on an automated, widefield high content imager (INCell 2200, GE Healthcare) using a 10x/0.45 NA lens and standard DAPI (nuclear stain) and mCherry (cy5) excitation and emission filters. The TIFFs were quantitated using the canned Multi Target Analysis protocol (GE Investigator Workstation software v3.7.2). Briefly, nuclei from the DAPI channel were identified using top hat segmentation and a sensitivity setting of 96 and minimum size area of 35 microm2. A recombinant Zika viral infection was monitored in the Cy5 channel (cells) using a 2 microm collar dilation from the nuclear bitmap. mCherry objects with an average nuclear RFU intensity above 450 (3 stdev above mean negative control wells) were considered \"mcherry positive\" and data was analyzed by percent infection rate."}
{"compound": "O=C(Nc1ccc([N+](=O)[O-])cc1Cl)c1cc(Cl)ccc1O", "Potency": "inactive"}
{"compound": "COc1cc2c(c(O)c1OC/C=C(\\C)CC/C=C(/C)CCC=C(C)C)CN(C(CCC(=O)O)C(=O)O)C2=O", "note": "(centres undefined)", "Potency": "inactive"}
{"compound": "CC[C@H](C)[C@H]1O[C@]2(CC[C@@H]1C)C[C@@H]1C[C@@H](C/C=C(\\C)[C@@H](O[C@H]3C[C@H](OC)[C@@H](O[C@H]4C[C@H](OC)[C@@H](O)[C@H](C)O4)[C@H](C)O3)[C@@H](C)/C=C/C=C3\\CO[C@@H]4[C@H](O)C(C)=C[C@@H](C(=O)O1)[C@]34O)O2", "Potency": "inactive"}
{"compound": "Nc1ncnc2c([C@@H]3N[C@H](CO)[C@@H](O)[C@H]3O)c[nH]c12", "Potency": "14.1 µM (active)"}
{"compound": "COc1c(C)c2c(c(O)c1C/C=C(\\C)CCC(=O)O)C(=O)OC2", "Potency": "inactive"}
{"compound": "N#CC1C(=O)Nc2scc(-c3ccc(-c4ccccc4O)cc3)c2C1=O", "note": "(centres undefined)", "Potency": "inactive"}
{"compound": "Cc1cccc(C)c1NS(=O)(=O)c1ccc(NS(=O)(=O)c2ccc3c(c2)OCCO3)cc1", "Potency": "3.55 µM (active)"}
{"compound": "COc1cccc(-n2nc(C(=O)O)cc2-c2ccc(C3CCCCC3)c(Cl)c2)c1", "Potency": "25.1 µM (active)"}
{"compound": "CC(C)c1onc(-c2c(Cl)cccc2Cl)c1COc1ccc(/C=C/c2cccc(C(=O)O)c2)c(Cl)c1", "Potency": "25.1 µM (active)"}
{"compound": "CC(C)=CCc1c2c(c3occ(-c4ccc(O)c(O)c4)c(=O)c3c1O)C=CC(C)(C)O2", "Potency": "inactive"}
{"compound": "CC(C)c1cc(C(C)C)c(CC(=O)NS(=O)(=O)Oc2c(C(C)C)cccc2C(C)C)c(C(C)C)c1", "Potency": "inactive"}
{"compound": "COc1ccc(NS(=O)(=O)c2ccc(NS(=O)(=O)c3ccc4c(c3)OCCO4)cc2)cc1", "Potency": "inactive"}
{"compound": "Cc1cc(C(C#N)c2ccc(Cl)cc2)c(Cl)cc1NC(=O)c1cc(I)cc(I)c1O", "note": "(centres undefined)", "Potency": "inactive"}
{"compound": "CN(Cc1ccc(C(=O)O)cc1)c1ccc(OCc2c(-c3c(Cl)cccc3Cl)noc2C2CC2)nc1C(F)(F)F", "Potency": "14.1 µM (active)"}
{"compound": "CC1(C)CCC(CN2CCN(c3ccc(C(=O)NS(=O)(=O)c4ccc(NCC5CCOCC5)c([N+](=O)[O-])c4)c(Oc4cnc5[nH]ccc5c4)c3)CC2)=C(c2ccc(Cl)cc2)C1", "Potency": "inactive"}
{"compound": "Cc1cc2c(C(C)C)c(O)c(O)c(C=O)c2c(O)c1-c1c(C)cc2c(C(C)C)c(O)c(O)c(C=O)c2c1O", "Potency": "inactive"}
{"compound": "Nc1ccn([C@@H]2O[C@H](CO)[C@@H](O)C2(F)F)c(=O)n1", "Potency": "inactive"}
{"compound": "O=C1NC(=O)/C(=C/c2ccc3c(c2)OC(F)(F)O3)S1", "Potency": "inactive"}
{"compound": "Cc1ccc(-n2[nH]c(C)c(N=Nc3cccc(-c4cccc(C(=O)O)c4)c3O)c2=O)cc1C", "Potency": "inactive"}
{"compound": "Cc1cc(NC(=O)c2ccc(Cl)c(Cl)c2)ccc1-c1cc2ccccc2oc1=O", "Potency": "inactive"}
{"compound": "Oc1cc2ccccc2c2ccccc12", "Potency": "inactive"}
{"compound": "CC(C)c1ccc2c(c1)c(SC(C)(C)C)c(CC(C)(C)C(=O)O)n2Cc1ccc(Cl)cc1", "Potency": "inactive"}
{"compound": "CC1=C(C(=O)OCc2ccccc2)C(c2ccc(-c3ccccc3)cc2)NC(=O)N1CCCCCC(=O)O", "note": "(centres undefined)", "Potency": "inactive"}
{"compound": "Oc1cccc(-c2c3nc(c(-c4cccc(O)c4)c4ccc([nH]4)c(-c4cccc(O)c4)c4nc(c(-c5cccc(O)c5)c5ccc2[nH]5)CC4)C=C3)c1", "Potency": "7.08 µM (active)"}
